Experimental findings from article PMC5540273 (PLoS ONE, 2017) are described below.

Conditions in all cases: concentration: 1 μM, replicates: in singlicate; n = 1
Test [1] relates to CDK8.
The subject of test [2] is CDK9.
The subject of test [3] is CDKL1.
Test [4] concerns CDKL2.
Test [5] relates to CDKL3.
The test system of test [6] is CDKL5.
Test [7] has as its system CHEK1.
Test [8] deals with CHEK2.
The subject of test [9] is CIT.
Test [10] relates to CLK1.
Test [11] relates to CLK2.
Test [12] relates to CLK3.
Test [13] concerns CLK4.
Test [14] has as its system CSF1R-autoinhibited.
For test [15], the system named is CSF1R.
The test system of test [16] is CSK.
The subject of test [17] is CSNK1A1L.
Test [18] relates to CSNK1A1.
The subject of test [19] is CSNK1D.
Test [20] has as its system CSNK1E.
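Note: KINOMEscan kinase panel screen.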

`COc1cccc(NC(=O)NCCNc2ccnc(Nc3ccc(F)cc3)n2)c1` [GSK1379879]: the “%Inh” value in [1] is 27%; in test [2] it was 0%; in test [3], 0%; in [4], 15%; in test [5] it was 0%; in [6], 0%. For the same compound, the “%Inh” value in [7] was 0%; in [8], 0%; in test [9], 6%; in [10], 17%; in test [11], 0%; in test [12] it was 0%. For the same compound, the “%Inh” value in [13] was 20%; in test [14] it was 20%; in test [15], 11%; in test [16], 0%; in [17], 0%; in test [18] it was 0%. Further, the “%Inh” value in [19] and in test [20] was 0% in each case.
With `CN(C)c1ncnc2nc[nH]c12` [SKF-31736], the “%Inh” value is on record as 35% in test [1]; 0% in test [2]; 23% in test [3]; 4% in test [4]; 0% in test [5]; 19% in test [6]. Moreover, the “%Inh” value in test [7] is 0%; in test [8], 0%; in [9], 12%; in test [10] it was 8%; in [11], 23%; in [12], 0%. Moreover, the “%Inh” value is recorded as 0% in test [13]; 0% in [14]; 6% in test [15]; 0% in test [16]; 0% in test [17]; 0% in test [18]. The “%Inh” value in test [19] is given as 0%; in test [20], 4%.
Regarding `Cc1cc(-c2ccnc(Nc3cccc(C#N)c3)n2)cc(C)c1O` [GSK1440913], the “%Inh” value amounted to 30% in test [1]; 52% in test [2]; 1% in test [3]; 89% in test [4]; 99.1% in [5]; 24% in test [6]. Also, the “%Inh” value in [7] is recorded as 0%; in [8] it was 0%; in [9], 94%; in test [10], 99%; in [11], 89%; in test [12], 91.5%. For the same compound, the “%Inh” value stood at 95.8% in [13]; 13% in [14]; 14% in [15]; 0% in test [16]; 30% in test [17]; 0% in [18]. Besides, the “%Inh” value in test [19] is given as 76%; in [20], 90.3%.
Take `CN(c1ccc(F)c(NC(=O)c2cccc(OC(C)(C)C#N)c2Cl)c1)c1ccc2nc(NC(=O)C3CC3)sc2n1`: the “%Inh” value came to 2% in [1]; 0% in test [2]; 0% in [3]; 27% in [4]; 0% in test [5]; 0% in test [6]. The “%Inh” value in test [7] amounted to 0%; in [8], 13%; in test [9], 93.7%; in [10], 0%; in test [11] it was 0%; in [12] it was 0%. The “%Inh” value in test [13] is given as 0%; in test [14], 17%; in test [15], 99.8%; in [16] it was 16%; in [17], 14%; in [18], 9%. Further, the “%Inh” value in [19] and in test [20] was 0% each time.
`CSc1ccc(NC2=C(c3ccc(Cl)cc3)C(=O)NC2=O)cc1` [SB-317658]: the “%Inh” value in [1], in test [2], in test [3], in test [4], in [5] and in test [6] was 0% in each case. Moreover, the “%Inh” value in [7] is 0%; in [8], 13%; in test [9] it was 0%; in [10], 17%; in test [11], 26%; in test [12], 0%. Further, the “%Inh” value in test [13] was determined as 19%; in test [14], 0%; in test [15], 30%; in test [16], 21%; in test [17], 0%; in test [18] it was 20%. The “%Inh” value in test [19] turned out to be 1%; in [20] it was 6%.
Regarding `Nc1ncc(-c2cn[nH]c2)c2scc(-c3ccc4c(c3)CCN4C(=O)Cc3ccccc3)c12` [GSK2593067], the “%Inh” value in test [1] is reported as 37%; in [2], 0%; in test [3], 0%; in [4], 28%; in [5], 0%; in [6], 0%. In addition, the “%Inh” value in test [7] was determined as 0%; in test [8] it was 0%; in [9], 0%; in test [10], 40%; in [11], 0%; in test [12], 0%. The “%Inh” value in [13] is 55%; in [14], 51%; in [15] it was 99.9%; in test [16], 68%; in test [17] it was 9%; in [18] it was 0%. Also, the “%Inh” value in test [19] is recorded as 4%; in test [20], 32%.
Take `CNc1nccc(-c2ccc3c(N)n[nH]c3c2)n1` [GSK2206003]: the “%Inh” value in [1] turned out to be 32%; in test [2] it was 11%; in test [3], 18%; in test [4], 17%; in test [5], 0%; in test [6] it was 0%. The “%Inh” value in test [7] is reported as 0%; in test [8], 51%; in test [9], 86%; in test [10] it was 97.1%; in [11], 84%; in test [12] it was 48%. Also, the “%Inh” value in test [13] turned out to be 95.5%; in test [14] it was 11%; in [15] it was 6%; in [16] it was 0%; in test [17], 6%; in [18], 0%. In addition, the “%Inh” value amounted to 20% in [19] and 28% in test [20].
For the compound `Nc1ncc(-c2ccc3nccc(-c4ccncc4)c3c2)cc1S(=O)(=O)N1CCCCC1` [GSK1693850], the “%Inh” value in test [1] worked out at 45%; in test [2], 5%; in [3] it was 0%; in test [4], 27%; in test [5], 0%; in [6], 0%. In addition, the “%Inh” value in test [7] was found to be 1%; in test [8] it was 23%; in [9] it was 31%; in test [10], 81%; in test [11] it was 67%; in [12] it was 49%. Further, the “%Inh” value in [13] worked out at 72%; in test [14] it was 0%; in [15], 4%; in [16], 0%; in test [17], 0%; in test [18], 0%. Further, the “%Inh” value is reported as 24% in [19] and 54% in test [20].
As to `CN(C)CCNS(=O)(=O)c1ccc(-c2ccnc3[nH]ccc23)cc1` [GSK977620], the “%Inh” value is recorded as 0% in test [1]; 0% in test [2]; 0% in [3]; 8% in [4]; 0% in [5]; 0% in test [6]. Further, the “%Inh” value in test [7] is on record as 35%; in [8], 27%; in test [9], 27%; in [10], 88%; in [11], 92.3%; in test [12], 70%. Besides, the “%Inh” value in test [13] stood at 94.4%; in [14], 0%; in [15], 27%; in test [16], 0%; in [17], 16%; in [18] it was 29%. The “%Inh” value stood at 38% in [19] and 48% in [20].
On to `O=C(Nc1n[nH]c2nc(-c3cccc(O)c3)ccc12)C1CC1` [SB-711805], for which the “%Inh” value in [1] stood at 0%; in test [2] it was 0%; in test [3] it was 30%; in test [4], 80%; in test [5] it was 0%; in test [6], 9%. For the same compound, the “%Inh” value in [7] is 0%; in [8], 25%; in [9] it was 21%; in test [10], 20%; in test [11] it was 20%; in [12], 16%. In addition, the “%Inh” value in test [13] was 0%; in [14], 0%; in test [15] it was 0%; in test [16], 100%; in [17] it was 6%; in test [18] it was 0%. In addition, the “%Inh” value in test [19] is on record as 11%; in [20], 34%.
